Screening data: PubChem, National Center for Advancing Translational Sciences (NCATS)
Rows were chosen to be rich in hits. Some 4.8% of all compounds tested hit in one or more screens of this group.
IL1B secr inh: inhibitors of inflammasome signaling (IL-1 beta secretion) | hit rate 4.7% among 360,000 | THP-1 LPS/ATP IL-1B secretion, AlphaLISA, 16 h; stronger effect = lower value | AID 743279 | activity change, % at 57.5 µM; in the data active = activity change below about -50%; inconclusive = mostly about -30% to -49%; also: % is scaled to controls: 0 for no effect and ±100 for the full control effect
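Secreted IL-1B measured by AlphaLISA bead assay after 16 h compound exposure of THP-1 cells; compounds (final up to 57.5 uM) added 1 h before LPS (250 ng/mL) and ATP (1.25 mM) stimulation; lower signal means less secretion.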
USP1-UAF1 inh: blocks the human USP1/UAF1 deubiquitinase complex; Potency, µM (highest dose often 57.1 µM), for the others: at the top dose activity change, negative = inhibition, hits mostly inhibitors; hit rate 0.23% among 390,000; O94782; AID 743255; recombinant USP1/UAF1, Ub-Rhodamine cleavage fluorescence; also: potency is read from the fitted curve at half-maximal effect; % is scaled to controls: 0 for no effect and ±100 for the full control effect; nearly all actives have a fitted effect of over 60% in size
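1 nM enzyme complex + cpd, 15 min RT; start with Ub-Rho 150nM final; kinetic fluorescence ex 480/em 540, 6 reads q60 s. Buffer 50mM HEPES pH 7.8, 0.5mM EDTA, 0.1 mg/ml BSA, 1mM TCEP, 0.01% Tween-20.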
ATXN2 expr inh: ATXN2 expression inhibition. hit rate 0.72% among 360,000. Potency, µM (doses to about 57 µM), without a hit: at the highest dose activity change, negative = inhibition, hits mostly inhibitors. AID 1745845. HEK-293 ATXN2-luciferase reporter, luminescence, 24 h; also: potency is read from the fitted curve at half-maximal effect; % is scaled to controls: 0 for no effect and ±100 for the full control effect; nearly all actives have a fitted effect of over 55% in size
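qHTS (up to 57 uM final) was run with 24 h compound exposure of reporter cells at 37 °C. Each well was multiplexed: SteadyGlo luminescence measured ATXN2-luciferase expression after a fluorogenic Gly-Phe-AFC viability readout (25 uM final).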
USP2a block: USP2a (human) protease inhibition; O75604; USP2 core, Ub-CHOP2 coupled fluorogenic reporter, 485/531; Potency, µM (series often up to 38.3 µM), for the others: top-dose activity change, negative = inhibition, actives largely listed as inhibitors; hit rate 0.01% among 330,000;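 also: potency is read from the fitted curve at half-maximal effect; plate controls were DMSO wells for no effect and full inhibition by NEM control for full effect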
Target sequence (O75604 whole entry, looked up): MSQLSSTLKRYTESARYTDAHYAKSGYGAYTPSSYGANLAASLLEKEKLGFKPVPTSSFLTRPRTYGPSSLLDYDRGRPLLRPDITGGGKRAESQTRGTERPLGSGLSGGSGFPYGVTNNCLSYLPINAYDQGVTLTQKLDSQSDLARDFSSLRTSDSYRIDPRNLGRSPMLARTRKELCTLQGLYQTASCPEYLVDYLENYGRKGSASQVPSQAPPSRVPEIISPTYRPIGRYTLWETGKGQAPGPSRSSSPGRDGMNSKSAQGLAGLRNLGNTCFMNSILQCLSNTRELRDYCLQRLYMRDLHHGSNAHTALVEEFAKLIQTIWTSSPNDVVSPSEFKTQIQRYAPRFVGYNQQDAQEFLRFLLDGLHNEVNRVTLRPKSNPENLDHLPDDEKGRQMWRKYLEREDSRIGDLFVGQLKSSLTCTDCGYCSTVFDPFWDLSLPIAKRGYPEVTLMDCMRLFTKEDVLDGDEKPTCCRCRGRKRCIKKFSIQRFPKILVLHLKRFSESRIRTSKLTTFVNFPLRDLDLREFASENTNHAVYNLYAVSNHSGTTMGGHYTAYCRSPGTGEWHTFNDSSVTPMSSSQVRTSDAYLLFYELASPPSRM
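Deubiquitinase activity read as fluorescence (485/531 nm) after Ub-CHOP2 cleavage activates the enterokinase reporter on its substrate; USP2 core 10nM, Ub-CHOP2 and substrate 25nM each, 30min compound preincubation then 60min RT; data normalized to NEM, curves fitted.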
S2 tox: cell viability loss in ATXN counter-screen. hit rate 0.49% among 400,000. Potency, µM (top dose mostly 56.7 µM), usual class: cytotoxic. S2 cells (HEK-293 line with an ATXN2-luciferase reporter) viability, CellTiter-Fluor protease fluorescence, 24 h. AID 651635; also: potency is read from the fitted curve at half-maximal effect; nearly all actives have a fitted effect of over 40% in size
* = called active by the depositor; i = inactive; ? = inconclusive; nt = not tested or not shown; ! = not confirmed by another sample; [ ] = another dose, or the depositor's remark. Unless noted, calls follow the shape of the dose curve; as a rule, active = well fitted curve in the direction sought with a large enough effect; inconclusive = small, poorly fitted or top-dose-only effect, or another doubt; inactive = no such curve, though single readings can be large; an effect the other way counts as inactive or inconclusive.

SMILES	IL1B secr inh	USP1-UAF1 inh	ATXN2 expr inh	USP2a block	S2 tox
CN(C)c1ccc(C(=O)N2CCN(c3cc(C(F)(F)F)nc4ccccc34)CC2)cc1	-54.6*	-24.9%	?	-0.5%	?
COc1ccc(N2CCN(C(=O)c3cc4cc(Cl)ccc4[nH]3)CC2)cc1	22.3	-23.4%	0.7%	3.2%	i
COc1c(C)cccc1C(=O)NCc1ccc2c(c1)OCO2	2.1	-17.3%	-16.2%	6.2%	i
S=c1[nH]nc(C2CC2c2ccc(Cl)cc2)n1-c1ccc(Cl)cc1 (stereo not given)	-102.2*	-6.1%	5.1%	3.2%	i
COc1cc(C(=S)N2CCCCC2)ccc1OCC(=O)Nc1ccccc1Cl	-70.3*	-14.7%	-32.0%	2.9%	i
CC(C)(C)OC(=O)N1CCC(c2c(C(=O)NCCN3CCC(Cc4ccccc4)CC3)cnn2-c2ccccc2)CC1	nt	-6.3%	nt	nt	nt
COC1=C(OC)C(=O)C(CC=C(C)CCC=C(C)CCC=C(C)CCC=C(C)CCC=C(C)CCC=C(C)CCC=C(C)CCC=C(C)CCC=C(C)CCC=C(C)C)=C(C)C1=O	nt	nt	6.4%	nt	i
COc1ccc2c(c1)CCc1cnc(-n3ncc(C(=O)N(C)CC4CCCN(C)C4)c3C)nc1-2 (stereo not given)	nt	nt	nt	nt	i
CCN(CC)S(=O)(=O)c1ccc(N/N=C(\C)c2cccnc2)nc1	-50.9*	-10.2%	-2.2%	-0.9%	i
O=c1[nH]c2ccccc2nc1Cc1ccccc1	0.0	-26.0%	40.6%	0.6%	i
Cc1cc(C)cc(N(C(=O)c2cc3ccccc3oc2=O)C2C=CS(=O)(=O)C2)c1 (stereo not given)	-67.2*	5.2%	-11.6%	6.9%	i
N=c1n(CC(=O)c2ccc([N+](=O)[O-])cc2)c2ccccc2n1Cc1ccccc1	-105.7*	15.6%	?	7.4%	?
CSCCC(=O)N(C)CC1CCN(CCc2cccc(C(F)(F)F)c2)CC1	-13.1	-15.2%	nt	0.7%	i
O=C(Nc1ccccc1[N+](=O)[O-])c1csnn1	nt	-24.0%	11.3%	nt	i
C[C@@H]1CN([C@@H](C)CO)C(=O)CCCn2nncc2CO[C@@H]1CN(C)S(=O)(=O)c1ccc(Oc2ccccc2)nc1	?	3.3%	1.1%	nt	i
c1ccc(-c2nc3ccccc3[nH]2)cc1	-22.5	11.1%	44.7%	0.7%	i
COc1ccc(OC)c([N+](=O)[O-])c1C(N)=O	12.5	-22.6%	?	2.0%	nt
O=C(OCC(=O)c1ccc[nH]1)c1ccc(C(F)(F)F)cc1	5.3	-16.8%	4.2%	-2.1%	?
COc1cc(C(=O)NCCc2csc(-c3ccc(Cl)cc3)n2)cc(OC)c1OC	nt	-18.6%	20µM*	nt	nt
CN1CCN(c2ccc(-c3cccc(NC(=O)COc4ccccc4)c3)nn2)CC1	-5.4	-17.8%	3.0%	0.7%	i
CC(C)CC(N)c1csc(Nc2ccccn2)n1 (stereo not given)	-50.1*	nt	?	nt	?
CCc1nc2c(OCc3cccc(OC)c3)cccn2c1N(C)C(=O)c1ccccc1F	-13.6	nt	-6.8%	nt	?
CCOc1ccc(Br)cc1/C(C)=N\NC1=NCCN1	-80.5*	-19.1%	-36.9%	-0.7%	i
Cc1cc(O)c(NC(=O)c2cc([N+](=O)[O-])ccc2Cl)cc1C	-84.0*	-1.8%	-18.3%[11.3 µM]	1.8%	i
CCCCCn1c(N2CCC(Cc3ccccc3)CC2)nc2c1c(=O)[nH]c(=O)n2C	-86.7*	?	?	nt	nt
SMILES	IL1B secr inh	USP1-UAF1 inh	ATXN2 expr inh	USP2a block	S2 tox
O=C(NCc1ccccc1)[C@H](Cc1ccccc1)NC(=O)[C@@H]1O[C@@H]1C(=O)NCCc1ccc(O)cc1	nt	nt	2.1%	nt	nt
COC(=O)C1=CCCCC(O)=C1C(=O)OC	-2.6	2.7%	nt	nt	i
C=Cc1ccc(Cn2c(=O)n(-c3cccc(Cl)c3)c(=O)c3c4c(sc32)CN(C(C)=O)CC4)cc1	nt	-18.3%	?	nt	?
C/C(=C\c1ccco1)CN1CCOc2ccc(C(C)(O)COc3ccccc3)cc2C1 (stereo not given)	nt	nt	nt	nt	i
Cc1cccc(Nc2nc(-c3ccccc3)c(C(=O)Nc3cccnc3)s2)c1	-60.9*	-14.4%	0.8%[11.3 µM]	0.6%	nt
COc1ccc(CN2C(=O)C(CC(C)C)Nc3ncnc(N4CCN(c5ccccc5)CC4)c32)cc1 (stereo not given)	-61.7*!	-4.5%	-18.8%	-2.3%	i
CC1(C)C(N(O)C(=O)Nc2ccc(Cl)cc2)N(c2ccc(Cl)cc2)C(=O)N1CC(=O)NN (stereo not given)	-53.2*	-2.7%	-36.9%	-19.8%	i
O=C(O)/C=C/C(=O)NCc1cn(-c2ccccc2)nc1-c1cccc(Br)c1	-57.8*	-12.1%	5.4%	-2.8%	i
COc1ccc(NC(=O)c2ccc(-n3nc(C)cc3C)cc2)cc1OC	-51.1*	0.2%	6.0%	4.8%	i
Cc1ccc2c(c1)NC(c1cccs1)C1=C(CC(C)(C)CC1=O)N2 (stereo not given)	11.9	-6.8%	-5.3%	3.4%	i
Cc1cnc(-n2ncc(C(=O)N(C)CCc3ccccn3)c2-c2cccs2)nc1-c1ccc(F)cc1	nt	nt	nt	nt	i
Cc1ccc2[nH]c(=O)c(CN(CCc3ccccc3)C(c3nnnn3Cc3ccco3)C(C)C)cc2c1 (stereo not given)	-90.8*	-12.7%	?	0.3%	?
CC(=O)c1ccc(Nc2nc(C(N)C3CCCCC3)cs2)cc1 (stereo not given)	nt	nt	-13.8%	nt	i
Cc1ccc(NC(=O)CSc2nnc(-c3ccoc3C)n2CCCN(C)C)cc1Cl	-60.8*	-2.4%	-9.9%	-0.1%	i
OC1c2cc(Cl)ccc2-c2c(Cl)cc(Cl)cc21 (stereo not given)	39.9	?	16.1%	nt	i
COc1ccc2nc(-c3ccccc3)cc(OC)c2c1	-79.8*	-26.5%	37.8%	-0.2%	i
Cn1c(N)c(C(C[N+](=O)[O-])c2c(F)cccc2Cl)c(=O)n(C)c1=O (stereo not given)	-7.0	-15.2%	-3.6%	4.2%	i
CCOC(=O)c1ccc2c(c1)N(Cc1cccc(C(F)(F)F)c1)C(=O)c1ccccc1S2(=O)=O	nt	-28.3%	10.9%	nt	?
Cc1ccc(S(=O)(=O)c2nc(S(C)(=O)=O)sc2N2CCCCCC2)cc1	-54.4*	-7.6%	-0.9%	-1.9%	i
